# TEAD-YAP inh: TEAD-YAP interaction inhibition; HEK-TIYL cells, TEAD-Gal4/YAP UAS-luciferase luminescence; inhibition, % at 9.12 µM; 1.4% of 640,000 active; AID 1259422; in the data active = inhibition above about 32%;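 also: 0% = median of test compound wells and 100% = reference inhibitor wells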
# MITF primary: inhibitors of human MITF; O75030; AlphaScreen MITF homodimerization, bead proximity signal; inhibition, % at 2.6 µM; 0.91% of 650,000 active; AID 1259374; in the data active = inhibition above about 50%;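 also: 0% = vehicle wells with protein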
# GPR151 activ: activates the human receptor GPR151. Q8TDV0. 1% of 650,000 active. PathHunter beta-arrestin GPR151 cells, luminescence. activation, % at 11.2 µM; in the data active = activation above about 4.9%;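 also: 0% = median of compound wells and 100% = cells with positive control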
# Target sequence (Q8TDV0 whole entry, looked up): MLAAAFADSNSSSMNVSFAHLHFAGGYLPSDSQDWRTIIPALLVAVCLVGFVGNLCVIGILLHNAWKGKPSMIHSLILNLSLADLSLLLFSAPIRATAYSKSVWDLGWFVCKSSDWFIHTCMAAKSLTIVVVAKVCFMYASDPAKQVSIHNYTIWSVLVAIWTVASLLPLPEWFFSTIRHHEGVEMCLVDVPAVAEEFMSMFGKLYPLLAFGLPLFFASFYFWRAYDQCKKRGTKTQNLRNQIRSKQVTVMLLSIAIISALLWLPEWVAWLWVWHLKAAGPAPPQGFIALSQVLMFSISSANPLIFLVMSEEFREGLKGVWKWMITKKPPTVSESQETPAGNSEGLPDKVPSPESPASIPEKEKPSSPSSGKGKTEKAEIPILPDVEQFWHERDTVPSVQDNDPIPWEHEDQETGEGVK
# FBW7 activator: activators of human E3 ligase FBW7. Q969H0. AlphaScreen FBW7–phospho-cyclin E peptide binding, activator screen. normalized activity (activation), % at 26.1 µM. 0.13% of 650,000 active; in the data active = normalized activity above about 1.9%;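 also: purified mutant Fbw7 with reduced substrate affinity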
# * = called active by the depositor; x = not tested or not shown. Sampled rows, rich in hits. Any-hit rate of the full collection: about 3.4%.
SMILES,TEAD-YAP inh,MITF primary,GPR151 activ,FBW7 activator
CCn1cnc2c(Nc3ccc(F)cc3)ncnc21,34*,14,-10,1
CCOc1c(Cl)cc(C=O)cc1Cl,-2,-6,0,0
O=C(Cn1cnc2c(-c3ccc(F)cc3)csc2c1=O)NCc1ccccc1,49*,0,0,0
CN(C)C(CNC(=S)NCc1ccccc1)c1cccnc1 (configuration not stated),3,-7,0,0
CCNc1ccc(C(=O)NN)cc1[N+](=O)[O-],35*,0,2,0
COc1ccc(C=Nc2ccc3c(c2)OCCO3)cc1,21,8,-1,0
CCn1cc(C(=O)OCc2cccc(F)c2)c(=O)c2ccc(C)nc21,6,16,-1,0
Nc1ccc(NC2=C(N3CCCCC3)C(=O)c3ccccc3C2=O)cc1,-1,-6,-1,-1
CC1=C(C(=O)Nc2ccccc2F)C(c2ccsc2)C2=C(CC(C)(C)CC2=O)N1 (configuration not stated),55*,-3,0,0
O=C(CCSCCc1ccncc1)NCc1ccc(Cl)cc1,-4,11,0,0
O=C(N/N=C/c1c[nH]c2ccccc12)c1cc(-c2ccncc2)nc2ccccc12,35*,6,-2,0
COc1ccc(-c2nc3ccccc3c(=O)n2NCc2ccc(C(C)C)cc2)cc1OC,-14,0,0,0
CC1=CC(C)(C)N(S(=O)(=O)c2ccc(F)cc2)c2ccc(C)cc21,44*,11,-1,1
COC(=O)c1c(NC(=O)c2ccc(S(=O)(=O)N(C)C)cc2)sc2c1CCN(C(C)=O)C2,4,7,1,0
COc1ccc(/C=C2\C(=O)Nc3ccc(Br)cc32)c(OC)c1OC,53*,9,0,0
CCOC(=O)C1=C(C)NC(C)=C(C(=O)OCC)C1c1ccc(C(C)C)cc1,0,8,0,0
NC1=NC(=O)/C(=C\c2ccc([N+](=O)[O-])o2)S1,1,80*,1,0
COc1cccc(C2C(C#N)=C(N)Oc3c2ccc2ccccc32)c1 (configuration not stated),58*,-26,0,0
CC(=O)CSc1nnc(C)n1-c1ccc(N(C)C)cc1,-5,8,-1,0
COCCNC(=O)c1ccc2cncc(-c3cc4ccccc4o3)c2n1,60*,5,0,0
Clc1cccc(-c2cnc3ccc(NCc4ccccn4)nn23)c1,5,-12,-1,0
C=CCNC(=O)CN(c1cc(Cl)ccc1C)S(C)(=O)=O,4,17,1,0
COc1ccc(N2CCN(CCCNC(=O)CCn3c(=S)[nH]c4cc5c(cc4c3=O)OCO5)CC2)cc1,7,3,0,0
CCOC(=O)C1(CCCc2ccccc2)CCN(C(=O)CCn2cnnn2)CC1,1,7,1,0
COc1ccc(CCNc2cc(Nc3cnccn3)ncn2)cc1,3,12,-1,0
SMILES,TEAD-YAP inh,MITF primary,GPR151 activ,FBW7 activator
Cc1ccc(-c2cc(-c3ccccc3)no2)c(O)c1,52*,6,-5,0
CCC(=O)NC1=C(Nc2ccc(N)cc2)C(=O)c2ccccc2C1=O,-48,10,-2,0
CCCS(=O)(=O)N1CCN(C2CC3CCC2C3)CC1 (configuration not stated),-3,42,1,0
Cc1ccccc1NS(=O)(=O)c1ccc2ccccc2c1,3,12,0,0
CC(C)N(CCNC(=O)c1ccnc(Nc2cnccn2)c1)C(C)C,-4,14,0,0
CCOc1ccccc1NC(=O)CSc1nc2ccc(OC)cc2cc1C#N,48*,-5,0,0
Clc1ccccc1OCc1nc(-c2ccccn2)no1,-27,13,-7,0
COc1ccccc1-n1cc(CN2CCN3C(=O)[C@H](CO)NC(=O)[C@H]3C2)cn1,7,16,0,0
Cc1ccc(NC(=O)c2ccc([N+](=O)[O-])cc2Cl)c(C)c1,-31,3,-1,0
COc1ccc(Cl)cc1NC(=O)Cn1nnc(C(=O)NCc2cccs2)c1N,45*,-7,0,0
COC(=O)c1ccccc1NC(=O)CN1C(=O)C(C)N(c2ccc(C)cc2)C1=O (configuration not stated),45*,3,-2,0
OCCNc1nc(Nc2ccncn2)nc2c1ncn2C1CCCCC1,-27,15,-1,0
Cc1ccc(C2CC(C(F)(F)F)n3ncc(C(=O)N4CCN(c5ccccc5)CC4)c3N2)cc1 (configuration not stated),3,2,-1,0
c1ccc(-c2noc(-c3cccc4ccccc34)n2)nc1,29,11,-5,0
CN(C)S(=O)(=O)N=C1C=CC(=NS(=O)(=O)N(C)C)C=C1,4,55*,0,0
COc1ccc(-c2noc(COc3ccc(F)cc3)n2)cc1OC,12,7,0,1
CCOC(=O)CSC1=C(C#N)C(c2cccc(Cl)c2)CC(=O)N1 (configuration not stated),66*,7,-1,0
CC(=O)c1ccc(-c2ccc(/C=C3/SC(=S)NC3=O)o2)cc1,-7,74*,-1,-1
Cc1ccc(CN2CCNC(=O)C2CC(=O)NCc2cnn(C)c2)cc1 (configuration not stated),1,-4,0,0
CN1CCN(C(c2ccccn2)c2ccc3cccnc3c2O)CC1 (configuration not stated),15,90*,0,0
O=C(C1CC1)N1CCN(c2cccc(Cl)c2)CC1,-1,22,0,0
COc1cccc(C(=O)Nc2nc3ccc(-c4cn[nH]c4)cc3s2)c1,25,8,0,0
Oc1ccc(Br)cc1C1CC(c2cccc(Br)c2)=NC(c2ccc(F)c(Br)c2)N1 (configuration not stated),32*,1,2,0
COc1ccc(C(=O)Nn2c(SCc3c(F)cccc3Cl)nc3ccccc3c2=O)cc1,79*,-12,2,0
O=C(Nc1cccc(-c2nc3ccccc3o2)c1)c1cc(=O)c2ccccc2o1,-1,-2,0,0
SMILES,TEAD-YAP inh,MITF primary,GPR151 activ,FBW7 activator
O=NN(CCc1ccncc1)c1ccc(OCc2ccccc2)cc1,38*,1,0,0
Cc1cc(C(=O)N=c2sc3cc4c(cc3n2C)OCCO4)nn1C,38*,6,-4,0
COc1cc(C2CC(=O)c3c([nH]c(C(=O)OCCOC(C)C)c3C)C2)cc(OC)c1OC (configuration not stated),66*,4,2,0
CC(=O)c1cccc(-c2nc(NCCN(C(C)C)C(C)C)c3ncn(-c4ccccc4)c3n2)c1,15,-1,0,0
COCCOC(=O)c1[nH]c2c(c1C)C(=O)CC(c1ccco1)C2 (configuration not stated),49*,5,0,0
COc1ccc(CCNc2ncnc3ccc(I)cc23)cc1OC,74*,9,4,0
Cn1c(=O)[nH]c(=O)c2c1nc(N1CCOCC1)n2CCCSc1nc2ccccc2o1,10,7,-1,0
COc1ccc(/C(C)=N/Nc2nc3c(c(=O)[nH]c(=O)n3C)n2CC(C)O)cc1 (configuration not stated),-1,3,-1,1
C/C(CC(=O)Nc1cccc(C(F)(F)F)c1)=N\NC(=O)c1ccc2ccccc2c1,51*,7,0,0
COc1cccc(C2=CC(c3cccc(OC)c3)n3nnnc3N2)c1 (configuration not stated),56*,-3,1,0
CC(C)N(CCNC(=O)c1cccc(Nc2ccccc2)n1)C(C)C,-7,13,0,0

# Source: PubChem
